Measured values taken from PubChem BioAssay.
Calls of active or inactive are those of the source. Unless noted, the rule behind the calls is not given here.

Assays:
[1] = tested on: XIP peptide (Xip251-270) binding; assay: small-molecule binders of XIP peptide, primary screen, biochemical, small-molecule microarray, fluorescence 635/667 nm, 0.1 µg/mL protein (AID 1182); conditions: fluorescent protein binding, 635 nm, higher = more signal, called active from +8 up or from −8 down
[2] = tested on: XIP peptide (Xip251-270); assay: small-molecule binders of XIP peptide, primary screen, biochemical, small-molecule microarray, fluorescence 635/667 nm, 0.5 µg/mL protein (AID 1183); conditions: small-molecule microarray binding, fluorescence 635 nm; higher = more signal
[3] = Plasmodium falciparum growth inhibition, primary screen, strain 3D7, DAPI fluorescence, 100 nL (AID 1184);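 note: parasites grown inside human red blood cells in medium with human serum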; conditions: P. falciparum 3D7 growth, 3 d, higher = more signal
[4] = biological target: Homeobox protein Hox-A13 (Mus musculus) (UniProt Q62424); assay: inhibitors of HoxA13-DNA binding, primary screen, biochemical, fluorescence polarization, labeled oligonucleotide (AID 1185); conditions: 15 min, higher = more signal, called active from +8 up or from −8 down
[5] = inhibitors of hydroxyurea-induced Chk1 phosphorylation, primary screen, imaging, HeLa, phospho-Chk1 antibody, percent positive cells (AID 1186); conditions: hydroxyurea-induced phospho-Chk1 immunofluorescence imaging, higher = more signal
[6] = inhibitors of hydroxyurea-induced Chk1 phosphorylation, primary screen, imaging, HeLa, phospho-Chk1 nuclear intensity (AID 1187); conditions: hydroxyurea-induced phospho-Chk1 immunofluorescence imaging, higher = more signal

Chain of Homeobox protein Hox-A13 (Mus musculus) (Q62424 whole entry, looked up): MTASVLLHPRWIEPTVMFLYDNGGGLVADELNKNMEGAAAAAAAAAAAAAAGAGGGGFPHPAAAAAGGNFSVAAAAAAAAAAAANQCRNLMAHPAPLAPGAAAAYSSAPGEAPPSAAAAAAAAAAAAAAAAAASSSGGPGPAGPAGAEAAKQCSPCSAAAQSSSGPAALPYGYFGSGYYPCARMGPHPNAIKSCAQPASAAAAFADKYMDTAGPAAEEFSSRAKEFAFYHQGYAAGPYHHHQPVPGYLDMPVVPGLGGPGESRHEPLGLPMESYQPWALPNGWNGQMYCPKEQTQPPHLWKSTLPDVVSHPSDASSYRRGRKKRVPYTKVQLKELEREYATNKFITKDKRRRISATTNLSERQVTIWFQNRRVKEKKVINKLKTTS

Row | Compound | composite z-score [1] | composite z-score [2] | z-score [3] | z-score [4] | z-score [5] | z-score [6]
1 | C=C(/C(=C/C[C@@H](OC(=O)c1ccncc1)c1ccc(OCCO)cc1)c1cc(C(=O)OC)ccc1OC)C(C)C | 0.281 (inactive) | 0.309 | -2.78 | -3.5 (inactive) | -0.899 (inactive) | -0.125 (inactive)
2 | C[C@]1(C(=O)NC2CC2)c2ccccc2C(=O)N(Cc2ccc(OC(F)(F)F)cc2)[C@H]1c1ccc(CO)cc1 | 0.282 (inactive) | -0.923 | 0.516 | -3.59 (inactive) | -0.0307 (inactive) | -0.521 (inactive)
3 | CCOC(=O)[C@@H]1[C@@H]2C(=O)N(CC)C(=O)[C@@H]2C[C@@H]1Sc1ccccc1 | -0.266 (inactive) | 0.313 | -0.555 | -4.73 (inactive) | 0.899 (inactive) | 0.647 (inactive)
4 | C=C[C@H](COC(C)=O)NS(=O)(=O)c1ccc(Br)cc1 | -0.111 (inactive) | 0.238 | 0.463 | -0.189 (inactive) | -0.655 (inactive) | -0.782 (inactive)
5 | COCCOC(=O)N1C(=O)[C@@]2(c3cc(C#CC4(O)CCCCCC4)ccc31)[C@H](c1ccccc1OCCO)N1[C@H](c3ccccc3)[C@H](c3ccccc3)OC(=O)[C@H]1[C@@H]2C(N)=O | 0.151 (inactive) | 0.774 | -2.07 | -2.04 (inactive) | 0.141 (inactive) | -0.377 (inactive)
6 | COCC(=C=CC[C@H](O)c1cccc(OCCO)c1)C[C@H](O)c1ccccn1 | 0.198 (inactive) | 0.157 | -0.737 | -4.27 (inactive) | -0.028 (inactive) | 0.745 (inactive)
7 | CN(C)CCCNC(=O)[C@@H]1c2ccccc2C(=O)N(CC23CC4CC(CC(C4)C2)C3)[C@H]1c1ccc(CO)cc1 | 1.18 (inactive) | 0.824 | -2.18 | 3.41 (inactive) | 0.595 (inactive) | 1.05 (inactive)
8 | O=C1O[C@@H](c2ccccc2)[C@@H](c2ccccc2)N2[C@@H](c3ccccc3OCCO)[C@]3(C(=O)Nc4ccccc43)[C@@H](C(=O)NC[C@H](O)c3ccccc3)[C@H]12 | 1.42 (inactive) | -0.303 | -0.692 | -5.34 (inactive) | -0.152 (inactive) | -0.169 (inactive)
9 | O=C1c2ccccc2[C@](Cc2ccccc2I)(C(=O)NCCN2CCOCC2)[C@H](c2ccc(CO)cc2)N1Cc1ccccc1 | 0.198 (inactive) | 0.67 | -0.74 | -5.76 (inactive) | -0.0525 (inactive) | -0.321 (inactive)
10 | CCOC(=O)C1=CC[C@@H](c2ccccc2)N(S(=O)(=O)c2ccc(C)cc2)C1 | -0.4 (inactive) | -0.654 | -0.557 | -2.76 (inactive) | 0.107 (inactive) | -0.749 (inactive)
11 | Cc1ccc(F)cc1S(=O)(=O)N[C@@H]1CCN(Cc2ccc(OC(C)C)cc2)C1 | -0.46 (inactive) | -0.701 | -0.85 | -5.27 (inactive) | 0.239 (inactive) | 1.54 (inactive)
12 | CC(C)(C)OC(=O)CC[C@@]1(C(=O)O)N=C(c2ccc(OCCCO)cc2)O[C@@H]1c1ccccc1CN=[N+]=[N-] | -0.168 (inactive) | 0.963 | 0.664 | -4.73 (inactive) | -0.0889 (inactive) | -0.0647 (inactive)
13 | CCOC(=O)C[C@H]1[C@H](OC(=O)c2ccc(-c3ccccc3)cc2)[C@@H](NC(=O)C2CCCCC2)c2cc(OCCCO)ccc2N1C(=O)c1ccccc1 | -0.264 (inactive) | 0.379 | -0.723 | -2.07 (inactive) | -0.0374 (inactive) | 0.0385 (inactive)
14 | COC(=O)[C@@]1(Cc2ccc(OC)cc2)[C@H]2c3cc(C(=O)N(C)C)n(Cc4nc5ccccc5[nH]4)c3C[C@H]2CN1C(=O)c1ccccc1 | 0.469 (inactive) | 0.599 | -1.17 | -3.08 (inactive) | 0.399 (inactive) | 0.0842 (inactive)
15 | O=C1O[C@@H](c2ccccc2)[C@@H](c2ccccc2)N2[C@@H](c3ccccc3OCCO)[C@]3(C(=O)Nc4ccc(C#CCCO)cc43)[C@@H](C(=O)N3CCN(c4ncccn4)CC3)[C@H]12 | 0.665 (inactive) | 0.617 | -2.05 | -1.33 (inactive) | -0.0995 (inactive) | 0.113 (inactive)
16 | CC(CO)N1C(=O)[C@@H]2C3C(=O)OCCC/C=C\[C@H]3OC23C=CCN(Cn2nnc4ccccc42)C(=O)[C@@H]13 (some centres not stated) | -0.584 (inactive) | 0.475 | 0.357 | -2.97 (inactive) | -0.235 (inactive) | 0.103 (inactive)
17 | CC(C)NC(=O)[C@@]1(C)c2ccccc2C(=O)N(C(C)C)[C@H]1c1ccc(CO)cc1 | 3.06 (inactive) | 0.884 | -0.568 | -2.26 (inactive) | 0.244 (inactive) | 0.246 (inactive)
